Results filed as inconclusive are left out. A call without a number means that no potency is given here. Calls of active or inactive are those of the source. Calls come from the whole dose curve; as a rule, active = well fitted inhibition curve with a large enough effect; inconclusive = small, poorly fitted or top-dose-only effect, or effect the other way; inactive = flat fitted curve, though single readings scatter.
Potency is the fitted concentration of half-maximal effect.

This experiment deals with D(1A) dopamine receptor (Homo sapiens) (UniProt P21728). In words: HTS Assay for Allosteric Agonists of the Human D1 Dopamine Receptor: Primary Screen for Antagonists (AID 488983). Note: nearly all actives have a fitted effect of over 65% in size. The following applies: D1 receptor cell assay, antagonist mode, qHTS titration; series mostly up to 41.8 µM. The source says: Dopamine receptors (DARs) are involved in the etiology and/or therapy of a number of neuropsychiatric and endocrine disorders. For instance, all receptor-based antiparkinsonian drugs work via stimulating the […] DAR subtype whereas all FDA-approved antipsychotic agents are antagonists of this receptor. […] There are three different types of allosteric modulators that we are seeking, two of which will stimulate or augment receptor signaling, allosteric agonists and potentiators, while the third, allosteric antagonists, will attenuate receptor signaling. The present primary screening assay measures compound agonism by tracking calcium flux in a […], inducible Hek293 Trex D1 cell line.
D(1A) dopamine receptor (Homo sapiens), sequence (P21728 whole entry, looked up): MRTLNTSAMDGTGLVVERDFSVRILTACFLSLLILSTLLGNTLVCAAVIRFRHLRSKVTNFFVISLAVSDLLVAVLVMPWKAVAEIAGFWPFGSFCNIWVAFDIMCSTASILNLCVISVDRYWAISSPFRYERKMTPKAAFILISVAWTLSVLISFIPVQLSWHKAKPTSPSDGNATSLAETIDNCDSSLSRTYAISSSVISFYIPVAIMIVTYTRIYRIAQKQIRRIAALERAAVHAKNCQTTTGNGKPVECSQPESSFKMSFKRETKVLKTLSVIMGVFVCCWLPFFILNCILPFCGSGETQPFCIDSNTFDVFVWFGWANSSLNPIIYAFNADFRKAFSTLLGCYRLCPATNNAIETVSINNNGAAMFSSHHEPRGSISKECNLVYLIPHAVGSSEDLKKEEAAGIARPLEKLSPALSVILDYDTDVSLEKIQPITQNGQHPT
Freshly passaged cells are plated in 1536 well black, clear bottom plates at a density of 4000 cells/well in 3 ul of complete media containing 1x tetracycline inducer. After an overnight incubation at 30 C in 5% CO2, cells are loaded with 2 ul of the no wash Calcium Assay Kit (ABD Bioquest) and incubated at room temperature for 30 to 90 minutes. A 10 cycle (1 second/cycle) baseline measurement is taken and then the FDSS online 1536 pintool delivers 23 nl of compound library (as well as dopamine controls) to the plate. The plate is measured for kinetically at 1 cycle/sec for 180 seconds and is considered to be the agonist portion of the assay (eg, compounds which activate a positive calcium response during this portion are flagged as potential agonists). Following the 180 second read, 1 ul of an EC80 of dopamine is delivered by an onboard pipette head. Measurements are taken kinetically for an additional 180 seconds.
(In qHTS, concentration-response curves come from the screen itself.)
Regarding `NNC(N)=O`, the Potency entry was “inactive”.

Turning to `Clc1ccc(N2CC3CCC(C2)N3)nn1`, the Potency result was “inactive”.

For the compound `CC(C)[C@@]1(NC(=O)[C@@H]2C[C@@H]3c4cccc5[nH]cc(c45)C[C@H]3N(C)C2)O[C@@]2(O)[C@@H]3CCCN3C(=O)[C@H](Cc3ccccc3)N2C1=O`, the Potency was 5.62 µM (active).

With `CCCN(CCC)[C@H]1CCc2c(F)ccc(O)c2C1`, the Potency entry is “inactive”.

Consider `NC(Cc1ccc(N(CCCl)CCCl)cc1)C(=O)O` (stereo not given), for which the Potency entry is “inactive”.

On to `CCCN(CCC)C1Cc2cc(OC)c(OC)cc2C1`, for which the Potency entry is “inactive”.

In the case of `N[C@@]1(C(=O)O)CC[C@@H](C(=O)O)C1`, the Potency result is “inactive”.

Take `NCCc1c[nH]c2ccc(C(N)=O)cc12`: the Potency result is “inactive”.

On to `CN(N=O)c1ccc(O)c(O)c1`, for which the Potency result was “inactive”.

Consider `C=CCN1CCC23c4c5ccc(O)c4O[C@H]2C(=O)CC[C@@]3(O)C1C5` (stereo not given in full), for which the Potency entry was “inactive”.

Regarding `CN1CC[C@@]2(C)c3cc(O)ccc3N(C)C12` (stereo not given in full), the Potency entry was “inactive”.

As to `CCN1C[C@@]2(COC)C3[C@@H](OC)C4[C@@H]1C3([C@@H]1C[C@]3(O)[C@H](OC(=O)c5ccccc5)[C@@H]1[C@]4(OC(C)=O)[C@@H](O)[C@@H]3OC)[C@H](OC)C[C@H]2O`, the Potency result was “inactive”.

As to `CCCn1c(C)c(C(=O)c2ccc3ccccc3c2)c2ccccc21`, the Potency result is “inactive”.

As for `C=CCN1C[C@@H](C)N([C@H](c2ccc(C(=O)N(CC)CC)cc2)c2cccc(OC)c2)C[C@@H]1C`, the Potency result was “inactive”.

Consider `Cc1cc([C@@H]2CCCN2C)on1`, for which the Potency result was “inactive”.

Regarding `O=C(O)c1cc[c]([Hg][Cl])cc1`, the Potency entry is “inactive”.

Turning to `COc1ccc2c(c1)c(CCN1CCOCC1)c(C)n2C(=O)c1cccc(Cl)c1Cl`, the Potency entry is “inactive”.

Turning to `O=[N+]([O-])c1cc(O)c(O)c([N+](=O)[O-])c1`, the Potency result is “inactive”.

As to `OC1CCCCC1N1CCC(c2ccccc2)CC1` (stereo not given), the Potency entry is “inactive”.

`COc1ccc2c(c1)[C@@]13CCCC[C@H]1[C@@H](C2)NCC3`: the Potency result was “inactive”.

With `C=CCN1CC[C@]23c4c5ccc(O)c4O[C@@H]2/C(=N/N=C2\CC[C@@]4(O)C6Cc7ccc(O)c8c7[C@@]4(CCN6CC=C)[C@@H]2O8)CC[C@@]3(O)C1C5`, the Potency result was “inactive”.

With `NC(=O)c1cc(N2CC2)c([N+](=O)[O-])cc1[N+](=O)[O-]`, the Potency result was “inactive”.

In the case of `CC12NC(Cc3ccccc31)c1ccccc12` (stereo not given), the Potency result was “inactive”.

Take `C=CCN1CCc2cccc3c2[C@H]1Cc1ccc(O)c(O)c1-3`: the Potency was 0.398 µM (active).

For `COc1ccc2c(c1O)-c1cccc3c1[C@@H](C2)N(C)CC3`, the Potency was 10 µM (active).

Regarding `NC(Cc1cc(O)c(O)cc1O)C(=O)O` (stereo not given), the Potency result is “inactive”.

For `C[C@H](N)Cc1cccc(C(F)(F)F)c1`, the Potency entry was “inactive”.

In the case of `NC(N)=Nc1ccc2[nH]c3c(c2c1)C[C@@]1(O)[C@H]2Cc4ccc(O)c5c4[C@@]1(CCN2CC1CC1)[C@H]3O5`, the Potency result is “inactive”.

For the compound `N[C@@H](Cn1oc(=O)[nH]c1=O)C(=O)O`, the Potency entry was “inactive”.

With `C/C(O)=C(\C#N)C(=O)Nc1cc(Br)ccc1Br`, the Potency result was “inactive”.

With `C=CCN(C1=NCCN1)c1c(Cl)cccc1Cl`, the Potency entry is “inactive”.

For the compound `CC(N)Cc1c[nH]c2ccc(OCc3cccs3)cc12` (stereo not given), the Potency entry was “inactive”.

Regarding `C[C@]12Cc3cn4c(nc3C=C1CCC1C2CC[C@@]2(C)[C@H]1CC[C@@]2(O)C#N)nc1ccccc14` (stereo not given in full), the Potency entry was “inactive”.

In the case of `C[Se]C[C@H](N)C(=O)O`, the Potency entry is “inactive”.

For the compound `Cc1[nH]c2ccc(O)cc2c1CCN`, the Potency entry was “inactive”.

Take `CC(C)(O)[C@@H]1C2OC(=O)[C@@H]1[C@]1(O)C[C@H]3O[C@]34C(=O)O[C@H]2[C@]14C` (tested in a mixture with another compound): the Potency entry is “inactive”.

Regarding `COc1ccc2c(c1)/C(=C/c1cnc[nH]1)C(=O)N2`, the Potency result was “inactive”.

In the case of `COc1ccc(CNC(=O)/C=C/c2ccc3[nH]cc(CCN(C)C)c3c2)cc1`, the Potency result is “inactive”.

As for `C[N+]1(C)CCN(c2ccccc2)CC1`, the Potency entry was “inactive”.

In the case of `NC(=O)CI`, the Potency result is “inactive”.
